SMILES strings stand for the structures. About 83,000 compounds went through this panel and 20% of them were active in at least one assay; those are over-represented in the sample as a whole.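 In brief: 96-well plates, 48 h treatment, single concentration, percent growth endpoint.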 Unmarked numbers belong to inactive results. Active and inactive are the calls of the source.

The test system of the experiment is T-47D breast. As to the kind of experiment: NCI-60 one-dose screen, 48 h (100 = growth as untreated, 0 = no growth, -100 = all killed). As to conditions: 10 µM unless noted. The protocol: Growth inhibition of the T-47D human tumor cell line is measured as a screen for anti-cancer activity. Cells are grown in 96 well plates and exposed to the test compound for 48 hours. Compounds are tested at a single concentration, which is 10^-5 M for most compounds. The reported endpoint is percent growth (GI% or GIPRCNT), where numbers from 0 - 100% represent growth inhibition, and numbers from -100% - 0 represent cell death. For example, a value of 40 represents 60% growth inhibition. A value of 0 means no net growth occurred over the course of the experiment. A value of -40 indicates 40% of cells at the beginning of the experiment died by the end of the experiment. A value of -100 means all cells are dead at the end of the experiment.
NCI-60 Human Tumor Cell Lines Screen was performed using the standard one-dose NCI protocol, which is described in more detail at https://dtp.cancer.gov/discovery_development/nci-60/default.htm.
Compounds with GIPRCNT values below 10 were considered active. Activity score was based on GIPRCNT using the following formula: […]
Score is 0 for GIPRCNT values of 100 or above, 50 for GIPRCNT values of 0, and 100 for GIPRCNT values of -100.
Turning to `CN1CCN(c2ccc(N3Cc4ccccc4OC4=C3C(=O)c3c(O)ccc(O)c3C4=O)cn2)CC1`, the growth is -32.7% (active).
On to `COc1ccc(-c2nnc(SCC(=O)Nc3ccc(C(=O)/C=C/c4ccc(Cl)cc4)cc3)n2-c2ccccc2)cc1`, for which the growth is 88%.
Regarding `CCN(CC)Cc1cc(Nc2nc(NC3CCC(N(C)C)CC3)c3ccccc3n2)ccc1OC` (stereo not given), the growth was 53.9%.
With `O=C(C(=O)c1cccnc1)c1cccnc1`, the growth was 170%.
The same measure for `COc1ccc(C(=O)/C=C/c2cn(-c3ccccc3)nc2-c2cccc(Nc3ccnc4cc(Cl)ccc34)c2)cc1`: 97.1%; for `O=C(Nc1cccc(Cl)c1)Nc1cc(C(F)(F)F)ccc1Cl`: 5.15% (active).
Next, `Oc1ccc(CCCCCCc2ccc(O)cc2)cc1`: 65%; `COc1ccc(C2C=C(c3ccc(Cl)cc3)N=C3SC=CN32)cc1` (stereo not given): 104%.
The same measure for `c1ccc(-c2[nH]c3ccccc3c2-c2ccccc2)cc1`: 66.1%.
Turning to `CCN(CC)CCCCCCCNc1cc(OC)cc2c(C)ccnc12`, the growth was 53.6%.
Next, `CCOC(=O)C1=C(C)NC(SCc2nnc(-c3ccc(Cl)cc3)o2)=NC1c1ccc(Br)cc1` (stereo not given): 48%.
Next, `CCCCn1c(-c2ccc(F)cc2)nc2cc(OC)c(OC)cc2c1=O`: 89.1%; `Cc1cc(N=Nc2ccc(-c3ccc(N=Nc4ccc(O)c(C(=O)O)c4)cc3)cc2)c(N)c(N=Nc2ccc(C(=O)O)cc2)c1N`: 78.6%; `NC(N)=N/N=C/c1ccccc1`: 94%.
The same measure for `O=c1cc(N2CCOCC2)oc2c(-c3ccc4c(c3)OCCO4)csc12`: -15% (active).
With `Nc1ccc(N(O)/C=C2\C=CC=CC2=O)cc1N`, the growth is 78.8%.
Next, `Cc1ccc(Nc2nc(NCCO)c3ccccc3n2)cc1C`: 55.9%; `FC1(F)CCN(Cc2c[nH]c3cc(Cl)ccc23)C[C@H]1CCc1ccccc1`: 45.2%.
The same measure for `NS(=O)(=O)c1ccc(N2N=C(c3cccs3)CC2c2ccccc2O)cc1` (stereo not given): 46.1%; for `O=C(C=P(c1ccccc1)(c1ccccc1)c1ccccc1)CCl`: -73.8% (active); for `CCCCN(CCCC)CCC(O)c1cc2ccc(C(F)(F)F)cc2c2cc(C(F)(F)F)ccc12` (stereo not given): 52.1%.
The same measure for `C=CCn1c(C)nc2cc(Nc3nc(N4CCOCC4)nc4nc[nH]c34)ccc21`: 75.4%; for `Cc1ccc(S(=O)(=O)NC(CCC(=O)Nc2ccc(Cl)cc2)C(=O)Nc2ccc(Cl)cc2)cc1` (stereo not given): 16.5%; for `COC(=O)c1ccc(NC(N)=NCCC(C)(C)c2ccc(C(F)(F)F)cc2)nc1`: -3.4% (active).
Regarding `Clc1cn2cc(-c3ccc(Cl)c(Cl)c3Cl)nc2s1`, the growth was 71.8%.
Next, `O=C1Nc2ccccc2/C1=C/c1c[nH]c2ccccc12`: 68.3%.
The same measure for `Cc1ccc2cc3c(NC(=O)c4cccnc4)nn(C)c3nc2c1`: 69.6%; for `CCc1ccc2c(c1)N(CCO)C1=C(C(=O)OC1)C2c1cccc(Br)c1` (stereo not given): 47.5%; for `Cc1ccc(NC(=O)c2[nH]c(SCCN(C)C)nc2-c2ccc(F)cc2)cc1C#Cc1cnc2cccnn12`: 84.2%.
With `CCCCCNCCCCCNc1cc(OC)cc2cccnc12`, the growth was 68.1%.
Next, `CCn1c(CN2CCN(Cc3ccccc3)CC2)nc2cc(NC(=O)c3cccs3)ccc21`: -62.5% (active); `COc1ccc(-c2cn(-c3cccc(C(=O)/C=C/c4ccc(O)c(OC)c4)c3)c(=O)[nH]2)cc1`: 32.1%; `O=C(C(Br)C(Br)c1ccccc1)C(Br)C(Br)c1ccccc1` (stereo not given): -30.6% (active).
On to `CCc1ccc(-c2ccc(NC3CCCCCC3)nn2)cc1S(N)(=O)=O`, for which the growth was 103%.
For `C=C(C)c1ccc(/C=N/NC(N)=S)cc1`, the growth was 67.2%.
Next, `O=C1C=CC(=O)N1c1cccc(N2C(=O)C=CC2=O)c1`: -13.6% (active).
In the case of `O=C(Nc1ccc(Oc2ccc(NC(=O)Nc3ccccc3Cl)cc2)cc1)Nc1ccccc1Cl`, the growth is 45.3%.
Take `CCOC(=O)C(=CNc1ccccc1Cl)C(=O)OCC`: the growth was 95%.
Turning to `O=C(CCc1nc2sc3c(c2c(=O)[nH]1)CCC3)NCc1cn(-c2ccccc2)nc1-c1ccccc1`, the growth is -0.261% (active).
The same measure for `C/C=C(\C)C(C(=O)NC1CCCCC1)N(C(=O)C1CCc2cc(F)ccc2O1)c1ccc([N+](=O)[O-])cc1` (stereo not given): 88.1%.

(Values after PubChem BioAssay (NCI).)
